Results taken from PMC7862700, “An all-to-all approach to the identification of sequence-specific readers for epigenetic DNA modifications on cytosine”.

Columns and labels:
Assay in all cases: DAPPL (digital affinity profiling via proximity ligation, sequencing); 10 mM Tris-HCl pH 7.5, 50 mM NaCl, 1 mM DTT, 4% glycerol, room temperature, 30 min; GST-TFs on glutathione beads, 16-mer random dsDNA library, 0.1% formaldehyde crosslink after washing; high values mean tight binding
[1] = target: T1, FEV (Homo sapiens, UniProt Q99581 1-238); settings: protein: recombinant; tags: N-terminal GST; dsDNA, one strand shown
T1 sequence: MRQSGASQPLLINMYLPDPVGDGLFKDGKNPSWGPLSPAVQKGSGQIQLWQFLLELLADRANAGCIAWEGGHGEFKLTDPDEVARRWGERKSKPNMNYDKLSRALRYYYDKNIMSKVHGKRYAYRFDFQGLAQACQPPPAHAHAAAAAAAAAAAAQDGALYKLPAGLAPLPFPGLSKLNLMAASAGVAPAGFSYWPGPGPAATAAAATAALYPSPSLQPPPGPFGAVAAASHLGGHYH
Procedure, shortened: (§1)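 Binding signal is each hexamer's read frequency for a factor divided by its frequency in the tag-only sample. The factors were GST-fused human transcription factors from yeast, captured on glutathione beads, DNA-barcoded and pooled with that sample. Pools were incubated with 200 nmole of a random double-stranded 16-mer DNA library in Tris/NaCl/DTT/glycerol buffer at room temperature for 30 min, then washed, crosslinked with 0.1% formaldehyde, proximity-ligated with BsaI/T4 ligase (1 h, 37 °C), PCR-amplified and sequenced on an Illumina NextSeq500.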

[2] = target: ETV5 (Homo sapiens, UniProt P41161 1-510); settings: protein: recombinant; tags: N-terminal GST; dsDNA, one strand shown
Procedure, shortened: as §1

[3] = target: HSF1 (Homo sapiens, UniProt Q00613 1-529); settings: protein: recombinant; tags: N-terminal GST; chain copies: 3; dsDNA, one strand shown
Procedure, shortened: as §1

[4] = target: T2, SPIC (Homo sapiens, UniProt Q8N5J4 1-248); settings: protein: recombinant; tags: N-terminal GST; dsDNA, one strand shown
T2 sequence: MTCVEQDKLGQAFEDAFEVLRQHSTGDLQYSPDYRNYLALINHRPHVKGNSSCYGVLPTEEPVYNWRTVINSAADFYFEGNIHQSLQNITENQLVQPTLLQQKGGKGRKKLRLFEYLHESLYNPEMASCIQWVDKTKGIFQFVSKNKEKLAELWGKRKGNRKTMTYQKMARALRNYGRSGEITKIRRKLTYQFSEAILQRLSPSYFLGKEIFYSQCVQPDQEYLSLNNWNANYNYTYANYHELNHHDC
Procedure, shortened: as §1

[5] = target: ELF4 (Homo sapiens, UniProt Q99607 1-663); settings: protein: recombinant; tags: N-terminal GST; dsDNA, one strand shown
Procedure, shortened: as §1

[6] = target: T3, ELK4 (Homo sapiens, UniProt P28324-2 1-405); settings: protein: recombinant; tags: N-terminal GST; dsDNA, one strand shown
T3 sequence: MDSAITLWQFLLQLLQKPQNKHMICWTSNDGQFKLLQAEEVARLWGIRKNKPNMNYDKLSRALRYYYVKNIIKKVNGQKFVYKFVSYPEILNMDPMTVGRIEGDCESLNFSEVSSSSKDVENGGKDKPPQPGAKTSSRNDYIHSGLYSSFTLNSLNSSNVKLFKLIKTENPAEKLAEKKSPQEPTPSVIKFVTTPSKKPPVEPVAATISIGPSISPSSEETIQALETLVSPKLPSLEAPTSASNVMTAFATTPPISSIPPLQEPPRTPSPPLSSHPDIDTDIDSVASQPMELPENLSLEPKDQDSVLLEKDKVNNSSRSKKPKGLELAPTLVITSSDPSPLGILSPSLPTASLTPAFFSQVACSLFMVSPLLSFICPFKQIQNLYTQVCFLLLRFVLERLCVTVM
Procedure, shortened: as §1

[7] = target: T4, ETV2 (Homo sapiens, UniProt O00321 1-342); settings: protein: recombinant; tags: N-terminal GST; dsDNA, one strand shown
T4 sequence: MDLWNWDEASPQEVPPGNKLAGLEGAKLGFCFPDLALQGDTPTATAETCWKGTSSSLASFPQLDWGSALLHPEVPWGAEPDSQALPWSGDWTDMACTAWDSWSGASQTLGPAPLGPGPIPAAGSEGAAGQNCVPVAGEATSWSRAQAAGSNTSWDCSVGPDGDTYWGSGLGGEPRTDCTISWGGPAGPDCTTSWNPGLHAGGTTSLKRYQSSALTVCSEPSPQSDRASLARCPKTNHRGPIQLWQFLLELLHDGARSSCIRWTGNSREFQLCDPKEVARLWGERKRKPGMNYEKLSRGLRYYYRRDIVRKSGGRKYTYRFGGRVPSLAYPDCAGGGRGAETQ
Procedure, shortened: as §1

[8] = target: T5, ELF3 (Homo sapiens, UniProt P78545 1-371); settings: protein: recombinant; tags: N-terminal GST; dsDNA, one strand shown
T5 sequence: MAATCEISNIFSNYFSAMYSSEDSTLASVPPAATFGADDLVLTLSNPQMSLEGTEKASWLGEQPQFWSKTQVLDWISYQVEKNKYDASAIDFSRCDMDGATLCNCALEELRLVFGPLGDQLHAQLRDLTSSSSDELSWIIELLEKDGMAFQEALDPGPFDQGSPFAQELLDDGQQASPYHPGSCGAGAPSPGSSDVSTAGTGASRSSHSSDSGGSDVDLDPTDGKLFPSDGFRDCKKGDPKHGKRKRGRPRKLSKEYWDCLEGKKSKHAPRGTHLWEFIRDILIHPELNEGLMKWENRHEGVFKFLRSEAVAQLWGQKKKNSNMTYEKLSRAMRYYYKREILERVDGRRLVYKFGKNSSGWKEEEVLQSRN
Procedure, shortened: as §1

[9] = target: CRX (Homo sapiens, UniProt O43186 1-299); settings: protein: recombinant; tags: N-terminal GST; dsDNA, one strand shown
Procedure, shortened: as §1

[10] = target: ETV1 (Homo sapiens, UniProt P50549 1-477); settings: protein: recombinant; tags: N-terminal GST; dsDNA, one strand shown
Procedure, shortened: as §1

[11] = target: T6, ERF (Homo sapiens, UniProt P50548 1-548); settings: protein: recombinant; tags: N-terminal GST; dsDNA, one strand shown
T6 sequence: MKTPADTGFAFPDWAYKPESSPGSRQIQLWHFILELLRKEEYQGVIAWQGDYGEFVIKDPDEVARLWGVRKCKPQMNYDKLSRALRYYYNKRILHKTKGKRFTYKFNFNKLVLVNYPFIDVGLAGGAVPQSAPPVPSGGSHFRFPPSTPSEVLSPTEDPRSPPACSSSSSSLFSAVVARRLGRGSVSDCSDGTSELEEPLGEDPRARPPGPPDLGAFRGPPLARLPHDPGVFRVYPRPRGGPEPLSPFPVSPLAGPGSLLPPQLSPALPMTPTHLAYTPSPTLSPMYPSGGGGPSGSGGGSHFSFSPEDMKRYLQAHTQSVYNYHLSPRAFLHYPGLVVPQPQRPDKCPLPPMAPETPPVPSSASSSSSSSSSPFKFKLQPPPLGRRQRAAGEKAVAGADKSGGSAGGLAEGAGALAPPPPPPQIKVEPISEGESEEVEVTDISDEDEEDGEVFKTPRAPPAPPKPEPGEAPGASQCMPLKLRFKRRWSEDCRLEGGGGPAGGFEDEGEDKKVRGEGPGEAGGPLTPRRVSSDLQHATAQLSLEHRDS
Procedure, shortened: as §1

[12] = target: T7, ETV3L (Homo sapiens, UniProt Q6ZN32 1-361); settings: protein: recombinant; tags: N-terminal GST; dsDNA, one strand shown
T7 sequence: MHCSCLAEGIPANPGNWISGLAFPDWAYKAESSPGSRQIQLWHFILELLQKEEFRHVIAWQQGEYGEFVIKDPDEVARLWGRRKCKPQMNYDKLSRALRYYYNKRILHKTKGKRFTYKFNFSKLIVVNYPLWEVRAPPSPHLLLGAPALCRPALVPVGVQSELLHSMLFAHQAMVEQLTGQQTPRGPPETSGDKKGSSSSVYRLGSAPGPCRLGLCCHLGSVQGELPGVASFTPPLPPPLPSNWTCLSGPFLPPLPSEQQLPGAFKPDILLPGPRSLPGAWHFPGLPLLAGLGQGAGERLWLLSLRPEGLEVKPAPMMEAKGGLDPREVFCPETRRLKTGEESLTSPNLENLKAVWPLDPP
Procedure, shortened: as §1

[13] = target: T8, ETS2 (Homo sapiens, UniProt P15036 1-469); settings: protein: recombinant; tags: N-terminal GST; dsDNA, one strand shown
T8 sequence: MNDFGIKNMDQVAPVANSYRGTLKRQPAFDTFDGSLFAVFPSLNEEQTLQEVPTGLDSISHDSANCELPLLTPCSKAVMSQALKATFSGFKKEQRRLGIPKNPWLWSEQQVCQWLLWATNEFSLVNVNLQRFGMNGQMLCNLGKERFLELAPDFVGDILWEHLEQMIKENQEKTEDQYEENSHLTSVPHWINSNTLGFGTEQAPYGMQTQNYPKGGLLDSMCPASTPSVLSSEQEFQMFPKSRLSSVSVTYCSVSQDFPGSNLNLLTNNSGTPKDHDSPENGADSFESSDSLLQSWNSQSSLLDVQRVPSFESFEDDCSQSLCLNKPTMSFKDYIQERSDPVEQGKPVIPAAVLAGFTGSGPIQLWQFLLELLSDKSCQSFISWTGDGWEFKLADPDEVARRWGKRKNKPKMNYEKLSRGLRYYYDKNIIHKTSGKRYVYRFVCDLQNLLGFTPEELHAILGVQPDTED
Procedure, shortened: as §1

[14] = target: T9, SPDEF (Homo sapiens, UniProt O95238 1-335); settings: protein: recombinant; tags: N-terminal GST; dsDNA, one strand shown
T9 sequence: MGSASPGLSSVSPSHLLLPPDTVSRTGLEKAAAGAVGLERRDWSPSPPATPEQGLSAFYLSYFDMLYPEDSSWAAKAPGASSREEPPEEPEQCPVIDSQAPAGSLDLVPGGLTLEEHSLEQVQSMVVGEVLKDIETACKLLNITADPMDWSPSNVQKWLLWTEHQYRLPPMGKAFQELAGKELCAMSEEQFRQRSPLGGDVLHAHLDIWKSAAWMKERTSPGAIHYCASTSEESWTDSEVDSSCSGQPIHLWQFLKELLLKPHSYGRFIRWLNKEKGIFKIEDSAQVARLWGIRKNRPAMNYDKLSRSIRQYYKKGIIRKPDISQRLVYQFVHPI
Procedure, shortened: as §1

[15] = target: T10, ETV7 (Homo sapiens, UniProt Q9Y603 1-341); settings: protein: recombinant; tags: N-terminal GST; dsDNA, one strand shown
T10 sequence: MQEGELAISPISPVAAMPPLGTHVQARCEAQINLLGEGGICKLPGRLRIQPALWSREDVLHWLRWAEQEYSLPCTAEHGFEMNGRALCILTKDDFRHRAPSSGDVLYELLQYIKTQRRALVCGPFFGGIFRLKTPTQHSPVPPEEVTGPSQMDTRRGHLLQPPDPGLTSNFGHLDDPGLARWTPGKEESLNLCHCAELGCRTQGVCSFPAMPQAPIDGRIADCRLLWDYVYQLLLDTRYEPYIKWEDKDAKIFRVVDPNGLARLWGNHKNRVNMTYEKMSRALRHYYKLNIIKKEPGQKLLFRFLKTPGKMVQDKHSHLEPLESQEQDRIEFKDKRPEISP
Procedure, shortened: as §1

[16] = target: T11, ELF5 (Homo sapiens, UniProt Q9UKW6-2 1-255); settings: protein: recombinant; tags: N-terminal GST; dsDNA, one strand shown
T11 sequence: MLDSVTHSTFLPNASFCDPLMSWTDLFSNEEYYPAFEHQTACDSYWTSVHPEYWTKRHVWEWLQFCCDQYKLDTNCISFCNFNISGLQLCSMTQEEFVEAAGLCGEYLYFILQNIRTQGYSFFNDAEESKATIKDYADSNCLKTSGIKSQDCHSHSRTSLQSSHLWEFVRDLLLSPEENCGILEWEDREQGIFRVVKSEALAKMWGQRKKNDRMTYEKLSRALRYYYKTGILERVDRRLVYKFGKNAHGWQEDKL
Procedure, shortened: as §1

[17] = target: T12, ETV3 (Homo sapiens, UniProt P41162-2 1-143); settings: protein: recombinant; tags: N-terminal GST; dsDNA, one strand shown
T12 sequence: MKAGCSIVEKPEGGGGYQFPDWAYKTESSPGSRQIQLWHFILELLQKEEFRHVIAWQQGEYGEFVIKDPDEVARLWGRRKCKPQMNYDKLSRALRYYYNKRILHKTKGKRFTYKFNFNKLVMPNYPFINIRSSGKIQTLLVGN
Procedure, shortened: as §1

[18] = target: ETV6 (Homo sapiens, UniProt P41212 1-452); settings: protein: recombinant; tags: N-terminal GST; dsDNA, one strand shown
Procedure, shortened: as §1

Chain of ELF4 (Q99607 whole entry): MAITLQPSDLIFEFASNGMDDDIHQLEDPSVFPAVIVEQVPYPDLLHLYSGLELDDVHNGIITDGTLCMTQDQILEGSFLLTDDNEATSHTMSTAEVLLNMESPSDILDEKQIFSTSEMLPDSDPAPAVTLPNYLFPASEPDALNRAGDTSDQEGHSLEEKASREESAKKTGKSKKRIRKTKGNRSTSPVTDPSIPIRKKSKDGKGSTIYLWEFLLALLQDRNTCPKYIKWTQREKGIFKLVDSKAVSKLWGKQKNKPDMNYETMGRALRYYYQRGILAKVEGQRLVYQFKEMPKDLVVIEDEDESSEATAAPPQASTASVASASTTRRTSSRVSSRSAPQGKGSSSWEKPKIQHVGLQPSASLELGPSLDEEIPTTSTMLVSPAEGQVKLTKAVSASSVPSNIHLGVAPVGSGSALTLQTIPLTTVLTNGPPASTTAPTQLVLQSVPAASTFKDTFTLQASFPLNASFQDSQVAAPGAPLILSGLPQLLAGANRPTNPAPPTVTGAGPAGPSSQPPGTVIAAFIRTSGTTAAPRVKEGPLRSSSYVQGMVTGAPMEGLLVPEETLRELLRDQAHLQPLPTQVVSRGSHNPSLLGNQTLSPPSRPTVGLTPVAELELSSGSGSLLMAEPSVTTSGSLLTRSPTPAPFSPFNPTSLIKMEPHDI
Chain of ETV1 (P50549 whole entry): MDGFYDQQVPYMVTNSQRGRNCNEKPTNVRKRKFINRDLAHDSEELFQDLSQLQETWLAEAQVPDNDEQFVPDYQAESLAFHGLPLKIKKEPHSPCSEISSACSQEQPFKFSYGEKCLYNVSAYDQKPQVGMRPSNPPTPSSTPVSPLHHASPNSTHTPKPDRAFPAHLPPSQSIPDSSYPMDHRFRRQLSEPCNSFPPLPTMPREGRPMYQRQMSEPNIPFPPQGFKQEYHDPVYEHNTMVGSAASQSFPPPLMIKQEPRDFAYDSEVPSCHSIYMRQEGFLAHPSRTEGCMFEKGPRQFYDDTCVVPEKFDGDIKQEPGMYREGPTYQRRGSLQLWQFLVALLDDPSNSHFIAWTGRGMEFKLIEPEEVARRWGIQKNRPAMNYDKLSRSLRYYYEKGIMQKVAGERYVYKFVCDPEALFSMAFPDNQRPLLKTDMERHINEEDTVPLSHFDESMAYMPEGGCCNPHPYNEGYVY
Chain of ETV6 (P41212 whole entry): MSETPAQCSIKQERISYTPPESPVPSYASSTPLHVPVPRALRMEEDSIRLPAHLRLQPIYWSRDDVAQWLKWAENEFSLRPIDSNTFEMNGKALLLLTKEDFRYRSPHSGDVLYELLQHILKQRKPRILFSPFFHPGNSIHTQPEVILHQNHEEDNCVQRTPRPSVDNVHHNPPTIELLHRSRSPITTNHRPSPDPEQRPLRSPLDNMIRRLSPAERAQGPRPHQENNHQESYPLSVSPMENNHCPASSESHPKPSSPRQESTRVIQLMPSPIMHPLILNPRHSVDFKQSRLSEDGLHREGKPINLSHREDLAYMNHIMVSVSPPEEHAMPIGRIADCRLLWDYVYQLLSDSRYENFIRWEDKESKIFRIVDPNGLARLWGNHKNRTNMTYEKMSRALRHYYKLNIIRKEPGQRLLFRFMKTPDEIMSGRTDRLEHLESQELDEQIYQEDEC
Chain of ETV5 (P41161 whole entry): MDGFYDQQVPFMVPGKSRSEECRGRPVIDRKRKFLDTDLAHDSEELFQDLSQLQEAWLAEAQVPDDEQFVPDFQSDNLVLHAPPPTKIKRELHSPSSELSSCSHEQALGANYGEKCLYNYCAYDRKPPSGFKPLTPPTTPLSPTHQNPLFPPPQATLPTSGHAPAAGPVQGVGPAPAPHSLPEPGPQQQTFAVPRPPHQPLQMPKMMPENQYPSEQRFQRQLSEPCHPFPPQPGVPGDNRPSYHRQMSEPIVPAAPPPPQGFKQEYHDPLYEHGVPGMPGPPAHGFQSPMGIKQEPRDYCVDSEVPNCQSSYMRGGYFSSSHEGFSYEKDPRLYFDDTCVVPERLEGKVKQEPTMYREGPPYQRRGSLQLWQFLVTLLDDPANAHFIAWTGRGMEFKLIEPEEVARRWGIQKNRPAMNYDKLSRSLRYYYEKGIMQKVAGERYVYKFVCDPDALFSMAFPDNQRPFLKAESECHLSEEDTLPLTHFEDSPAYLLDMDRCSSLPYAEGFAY
Chain of HSF1 (Q00613 whole entry): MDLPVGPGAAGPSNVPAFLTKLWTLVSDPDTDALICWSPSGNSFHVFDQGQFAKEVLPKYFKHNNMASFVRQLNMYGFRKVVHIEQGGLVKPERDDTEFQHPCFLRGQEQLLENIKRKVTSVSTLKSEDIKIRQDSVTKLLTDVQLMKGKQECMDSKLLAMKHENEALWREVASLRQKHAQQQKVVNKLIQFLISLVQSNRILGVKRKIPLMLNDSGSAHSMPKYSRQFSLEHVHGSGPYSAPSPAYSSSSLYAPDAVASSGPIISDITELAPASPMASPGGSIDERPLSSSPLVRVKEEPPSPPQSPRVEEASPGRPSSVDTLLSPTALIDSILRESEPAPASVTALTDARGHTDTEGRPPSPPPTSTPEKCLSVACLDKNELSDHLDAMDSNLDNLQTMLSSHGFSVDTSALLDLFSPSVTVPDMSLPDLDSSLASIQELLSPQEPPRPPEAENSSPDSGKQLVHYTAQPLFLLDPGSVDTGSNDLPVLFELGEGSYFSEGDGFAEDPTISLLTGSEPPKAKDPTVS
Chain of CRX (O43186 whole entry): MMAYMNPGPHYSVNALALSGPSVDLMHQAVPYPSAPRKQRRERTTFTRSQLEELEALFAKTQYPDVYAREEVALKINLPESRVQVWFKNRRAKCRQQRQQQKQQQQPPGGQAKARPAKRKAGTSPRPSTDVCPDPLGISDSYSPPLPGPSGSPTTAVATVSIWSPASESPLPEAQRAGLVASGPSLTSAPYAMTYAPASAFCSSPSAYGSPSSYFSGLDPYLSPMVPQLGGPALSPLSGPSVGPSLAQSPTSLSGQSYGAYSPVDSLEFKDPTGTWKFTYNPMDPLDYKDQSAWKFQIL

## TATATA
[1]
  binding signal: 1.21 fold enrichment (6-mer frequency, TF over GST control)
[2]
  binding signal: 1.28 fold enrichment (6-mer frequency, TF over GST control)
[3]
  binding signal: 1.42 fold enrichment (6-mer frequency, TF over GST control)
[4]
  binding signal: 1.21 fold enrichment (6-mer frequency, TF over GST control)
[5]
  binding signal: 1.31 fold enrichment (6-mer frequency, TF over GST control)
[6]
  binding signal: 1.38 fold enrichment (6-mer frequency, TF over GST control)
[7]
  binding signal: 1.08 fold enrichment (6-mer frequency, TF over GST control)
[8]
  binding signal: 1.35 fold enrichment (6-mer frequency, TF over GST control)
[9]
  binding signal: 1.63 fold enrichment (6-mer frequency, TF over GST control)
[10]
  binding signal: 1.18 fold enrichment (6-mer frequency, TF over GST control)
[11]
  binding signal: 1.24 fold enrichment (6-mer frequency, TF over GST control)
[12]
  binding signal: 1.23 fold enrichment (6-mer frequency, TF over GST control)
[13]
  binding signal: 1.31 fold enrichment (6-mer frequency, TF over GST control)
[14]
  binding signal: 1.35 fold enrichment (6-mer frequency, TF over GST control)
[15]
  binding signal: 1.27 fold enrichment (6-mer frequency, TF over GST control)
[16]
  binding signal: 1.23 fold enrichment (6-mer frequency, TF over GST control)
[17]
  binding signal: 1.34 fold enrichment (6-mer frequency, TF over GST control)
[18]
  binding signal: 1.28 fold enrichment (6-mer frequency, TF over GST control)
